Reference: PubChem BioAssay AID1159580 (chemical genetic matrix, 2015)
Where “and” joins values, the source holds several entries; their conditions need not be identical. Equal values may be shown once. About 2,000 (36%) of roughly 5,500 compounds were called active. About 18% were inconclusive and are not listed. Rule as the data show it: active = normalized growth mostly below about 0.91 (no sharp cut-off); inconclusive = no clear call, values can overlap the other calls; inactive = mostly above about 0.92. The list shows a part of the results.

Experiment: chemical genetic growth profiling, strain panel (AID 1159580);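 also: tested at 20 µM; growth read once vehicle control cultures reached saturation at 30 °C; 1 = growth at the plate median or of vehicle wells; lower values mean less growth of the strain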
Conditions: S. cerevisiae deletion strains, growth OD

Measured: normalized growth

CC(=O)OCC(=O)[C@@]12OC3(CCCC3)O[C@@H]1CC1C3CCC4=CC(=O)C=C[C@]4(C)[C@@]3(F)[C@@H](O)C[C@@]12C (stereo partly specified)
inactive: locus YAL013W, strain DEP1, active compounds read low 1.02 | locus YAL021C, strain ccr4, active compounds read low 1.01 | locus YAL026C, strain drs2, active compounds read low 1.02 | locus YAL030W, strain snc1, active compounds read low 1.02 | locus YBL061C, strain skt5, active compounds read low 1.03 | locus YBR009C, strain hhf1, active compounds read low 1.01 | locus YBR021W, strain FUR4, active compounds read low 1.02 | locus YBR023C, strain chs3, active compounds read low 1.01 | locus YBR171W, strain sec66, active compounds read low 1.02 | locus YBR229C, strain ROT2, active compounds read low 1.02 | locus YBR231C, strain swc5, active compounds read low 1.02 | locus YBR279W, strain paf1, active compounds read low 1.01 | locus YCL011C, strain gbp2, active compounds read low 1.02 | locus YCL016C, strain dcc1, active compounds read low 1.01 | locus YCL029C, strain bik1, active compounds read low 0.985 | locus YCL069W, strain vba3, active compounds read low 1.02 | locus YCR088W, strain abp1, active compounds read low 1.02 | locus YDL005C, strain med2, active compounds read low 1.02 | locus YDL035C, strain GPR1, active compounds read low 1.01 | locus YDL040C, strain nat1, active compounds read low 1.02 | locus YDL074C, strain BRE1, active compounds read low 0.972 | locus YDL101C, strain DUN1, active compounds read low 1.01 | locus YDL134C, strain PPH21, active compounds read low 1.01 | locus YDL185W, strain tfp1, active compounds read low 1 | locus YDL192W, strain arf1, active compounds read low 1 | locus YDR001C, strain nth1, active compounds read low 1.02 | locus YDR069C, strain doa4, active compounds read low 1.01 | locus YDR101C, strain arx1, active compounds read low 0.984 | locus YDR137W, strain rgp1, active compounds read low 1.02 | locus YDR150W, strain NUM1, active compounds read low 1.02 | locus YDR159W, strain sac3, active compounds read low 1.02 | locus YDR162C, strain NBP2, active compounds read low 1.02 | locus YDR195W, strain ref2 1.03 | locus YDR297W, strain sur2, active compounds read low 1.02 | locus YDR318W, strain mcm21, active compounds read low 1 | locus YDR334W, strain swr1, active compounds read low 1.02 | locus YDR335W, strain msn5, active compounds read low 1.01 | locus YDR388W, active compounds read low 1 | locus YDR392W, strain spt3, active compounds read low 1.03 | locus YDR502C, strain sam2, active compounds read low 1.02 | locus YEL003W, strain gim4, active compounds read low 1.02 | locus YEL037C, strain rad23, active compounds read low 1.02 | locus YEL061C, strain CIN8 (second series), active compounds read low 1.03 | locus YEL061C, strain CIN8, active compounds read low 1.01 | locus YER015W, strain faa2, active compounds read low 1.01 | locus YER016W, strain bim1, active compounds read low 1.03 | locus YER110C, active compounds read low 1 | locus YER111C, strain swi4, active compounds read low 1.02 | locus YER155C, strain BEM2 (second series), active compounds read low 1.08 | locus YER155C, strain BEM2, active compounds read low 1.02 | locus YER167W, strain BCK2, active compounds read low 1.02 | locus YFR010W, strain ubp6, active compounds read low 1.02 | locus YGL078C, strain dbp3, active compounds read low 0.987 | locus YGL086W, strain mad1, active compounds read low 1 | locus YGL167C, strain pmr1, active compounds read low 1.03 | locus YGL173C, strain kem1, active compounds read low 1.02 | locus YGL227W, strain vid30, active compounds read low 1.02 | locus YGL240W, strain doc1, active compounds read low 1.03 | locus YGL248W, strain PDE1, active compounds read low 1.01 | locus YGL253W, strain hxk2, active compounds read low 0.963 | locus YGR078C, strain PAC10, active compounds read low 1.01 | locus YGR135W, strain pre9, active compounds read low 0.989 | locus YGR229C, strain SMI1, active compounds read low 1.03 | locus YGR252W, strain gcn5, active compounds read low 1.04 | locus YHR013C, strain ard1, active compounds read low 1.03 | locus YHR027C, strain rpn1, active compounds read low 1.02 | locus YHR030C, strain SLT2, active compounds read low 1.01 and 0.976 | locus YHR079C, strain IRE1 (second series), active compounds read low 0.986 | locus YHR079C, strain IRE1, active compounds read low 0.978 | locus YHR094C, strain hxt1, active compounds read low 0.991 | locus YHR129C, strain ARP1, active compounds read low 1.01 | locus YHR142W, strain chs7, active compounds read low 1 | locus YHR200W, strain rpn10, active compounds read low 0.994 | locus YIL066C, strain RNR3, active compounds read low 1.01 | locus YIL073C, strain SPO22, active compounds read low 0.966 | locus YIL125W, strain kgd1, active compounds read low 1.01 | locus YIR030C, strain dcg1, active compounds read low 0.992 | locus YJL092W, strain hpr5, active compounds read low 1.02 | locus YJL095W, strain BCK1 (second series), active compounds read low 1.02 | locus YJL095W, strain BCK1, active compounds read low 1.01 and 0.989 | locus YJL115W, strain asf1, active compounds read low 1.03 | locus YJL129C, strain trk1, active compounds read low 1.01 | locus YJL134W, strain LCB3, active compounds read low 1.01 | locus YJL154C, strain vps35, active compounds read low 1.02 | locus YJL164C, strain tpk1, active compounds read low 1 | locus YJL166W, strain qcr8, active compounds read low 1.02 | locus YJL168C, strain set2, active compounds read low 1 | locus YJL187C, strain SWE1 (second series), active compounds read low 1.01 | locus YJL187C, strain SWE1, active compounds read low 1.03 | locus YJR043C, strain POL32, active compounds read low 0.988 | locus YJR066W, strain TOR1, active compounds read low 0.968
